Measurements reported in PubChem BioAssay (Tox21).
Records with an inconclusive call do not appear. A number with no mark means an inactive call. Active and inactive are the calls of the source. Calls come from the whole dose curve; as a rule, active = well fitted cell-killing curve with a large enough effect in the repeat runs; inconclusive = weak or mixed curves, or effect the other way; inactive = no such curve, though single readings can be large or run the other way.

experiment: qHTS assay to identify small molecule antagonists of the peroxisome proliferator-activated receptor gamma (PPARg) signaling pathway - cell viability counter screen (AID 743194); conditions: PPARg-bla HEK293H viability, CellTiter-Glo luminescence, 17 h, co-treated with 50 nM rosiglitazone; series mostly up to 62.6 µM; activity change, negative = cytotoxicity: at the top concentration; note: nearly all actives have a fitted effect of over 55% in size
Text: U.S. Tox21 Program National Center for Advancing Translational Sciences [NCATS] NIH Chemical Genomics Center [NCGC] U.S. Environmental Protection Agency [EPA] National Institutes of Environmental Health Sciences [NIEHS] National Toxicology Program [NTP] U.S. Food and Drug Administration [FDA] Tox21 Assay Overview: The peroxisome proliferator-activated receptors (PPARs) are lipid-activated transcription factors of the nuclear receptor superfamily with three distinct subtypes namely PPAR alpha, PPAR delta (also called PPAR beta) and PPAR gamma (PPARg). All these subtypes heterodimerize with Retinoid X receptor (RXR) and these heterodimers regulate transcription of various genes. PPAR-gamma receptor (glitazone receptor) is involved in the regulation of glucose and lipid metabolism. To identify the compounds that activate PPAR-gamma signaling, GeneBLAzer PPAR gamma UAS-bla HEK293H cell line (Invitrogen, Carlsbad, CA, USA) containing a beta-lactamase reporter gene under the control of an Upstream Activator Sequence (UAS) was used to screen the Tox21 compound library. The cytotoxicity of the Tox21 compound library against the PPARg-bla cell line was tested in parallel by measuring the cell viability using CellTiter-Glo assay in the same wells.
Tox21 Assay Protocol Summary: PPARg-bla cells were dispensed at 3000 cells/5uL/well in 1536-well black wall/clear bottom plates using a Multidrop Combi (Thermo Fisher Scientific, Waltham, MA) dispenser. After the assay plates were incubated at 37 C and 5% CO2 for 5 h, 23 nL of compounds dissolved in DMSO, positive controls or DMSO only was transferred to the assay plate by a Pintool station (Kalypsys, San Diego, CA), followed by addition of 1ul Rosiglitazone (50 nM, final concentration in the wells). The assay plates were incubated at 37 C for 17 h, and then 1 uL of LiveBLAzerTM B/G FRET substrate was added using a Bioraptr Flying Reagent Dispenser (FRD) workstation (Beckman Coulter, Indianapolis, IN, USA). The assay plates were incubated at room temperature for 1 h and fluorescence intensity was measured by an Envision plate reader (PerkinElmer, Shelton, CT). For cell viability readout that measures cytotoxicity, 4 ul/well of CellTiter-Glo reagent was added into the assay plates using a Flying Reagent Dispenser. After 30 min incubation at room temperature, the luminescence intensity in the plates was measured using a ViewLux plate reader (PerkinElmer).
% is set by controls: 0 for no effect and ±100 for the full control effect.

| SMILES | activity change, negative = cytotoxicity | outcome |
| --- | --- | --- |
| Cc1cnc(NS(=O)(=O)c2ccc(N)cc2)nc1 | -15.2% | – |
| CC(C)CNCC(C)C | -22.8% | – |
| Nc1ccccc1S(=O)(=O)O | 8.87% | – |
| CC(C[N+](C)(C)C)OC(N)=O (stereo not given) | 7.5% | – |
| NCCCNCCSP(=O)(O)O | -6.69% [at 13.2 µM] | – |
| Nc1cc(=O)[nH]c(N)n1 | 3.94% | – |
| CC(C)(C)NCCNC(C)(C)C | 6.21% | – |
| CC(=O)CC(C)C | -17.9% | – |
| CCOC(=O)C(=O)OCC | 8.46% | – |
| O=C1CC2CC1C1CCCC21 (stereo not given) | -3.5% | – |
| CCn1ccnc1CC1COc2ccccc2O1 (stereo not given) | -0.651% | – |
| CCC=O | 19.4% [at 81.1 µM] | – |
| CCCCOCCOCCOCCCC | 21.6% | – |
| CC(C)(O)C#CC(C)(C)O | 17.2% [at 81.1 µM] | – |
| CCCCCCCCCCCCCC=O | 14.4% [at 5.95 µM] | – |
| N[C@@H](C(=O)N[C@@H]1C(=O)N2C(C(=O)O)=C(Cl)CS[C@H]12)c1ccccc1 | 0.956% [at 13.2 µM] | – |
| CC(=O)Nc1c(I)cc(I)c(C(=O)O)c1I | -8.74% | – |
| CN1C(=O)N(C)C(O)C1O (stereo not given) | 18.8% | – |
| O=C(O)COc1nn(Cc2ccccc2)c2ccccc12 | 29.6% | – |
| O=C1CCCCCCCCCCCN1 | – | inactive |

| SMILES | activity change, negative = cytotoxicity | outcome |
| --- | --- | --- |
| CC(C)NCC(O)c1ccc(NS(C)(=O)=O)cc1 (stereo not given) | 11.5% [at 81.1 µM] | – |
| CC(=O)CC(C)(C)C1CCCCC1 | -7.74% | – |
| CCN(Cc1ccncc1)C(=O)C(CO)c1ccccc1 (stereo not given) | 6.66% | – |
| NS(=O)(=O)c1cc(C(=O)NN2C[C@H]3[C@H]4CCC(C4)[C@H]3C2)ccc1Cl | 2.68% | – |
| ClC(Cl)(Br)Br | -0.832% | – |
| CCOC(=O)Nc1ccc(NCc2ccc(F)cc2)nc1N | 22.1% | – |
| CC(C(=O)O)c1ccc(CC2CCCC2=O)cc1 (stereo not given) | -9.81% | – |
| CCCCNC(=O)NCCCC | -14.4% | – |
| CCO[Si](CCC1CCC2OC2C1)(OCC)OCC (stereo not given) | -4.1% | – |
| COC(=O)c1ccc(C)cc1C1=NC(C)(C(C)C)C(=O)N1 (stereo not given) | 5.3% | – |
| CC(C)CCCC(C)N (stereo not given) | -9.59% | – |
| CS(=O)(=O)O | 6.14% [at 81.1 µM] | – |
| CO[C@]12C[C@@H](COC(=O)c3cncc(Br)c3)CN(C)[C@@H]1Cc1cn(C)c3cccc2c13 | 14.1% | – |
| COC(=O)C1=C(C)NC(C)=C(C(=O)OC)C1c1ccccc1[N+](=O)[O-] | – | inactive |
| C[C@H](NC(CCc1ccccc1)C(=O)O)C(=O)N1CCC[C@H]1C(=O)O (stereo not given in full) | -3.38% | – |
| O=c1n(CCO)c(=O)n(CCO)c(=O)n1CCO | – | inactive |
| CCC(C)C1CCCCC1=O (stereo not given) | -8.55% | – |
| Cc1ccc(C#N)cc1 | 11.3% | – |
| N#Cc1ccc(C2CCCc3cncn32)cc1 (stereo not given) | 3.28% [at 29.1 µM] | – |
| CC(C)=CCCC(C)CC(=O)O (stereo not given) | -7.76% | – |
